Screens (PubChem)
Most compounds without a hit are left out; they make up all but 21% or so of the library.
Pf growth 48h – P. falciparum growth inhibition at 48 hours (one generation); P. falciparum luciferase growth in erythrocytes, 48 h; Potency, µM (top dose mostly 28.7 µM), most hits filed as inhibitors; 310,000 compounds, 5.9% hits; AID 504832
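Read-out is firefly luciferase luminescence from an integrated reporter in P. falciparum, so falling signal marks reduced parasite growth. Infected erythrocytes were at 2% hematocrit and 0.1% parasitemia (final) in Albumax-supplemented RPMI 1640.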
Shiga toxin inh – blocks Shiga toxin action in Vero cells; Vero cells, Shiga toxin protein synthesis inhibition reporter; inhibition, % at 38.7 µM; 290,000 compounds, 9.2% hits; AID 2315; in the data active = inhibition mostly above about 28%, no sharp cut-off; inactive = mostly below about 43%
Cycloheximide cs – counter-screen hit for Shiga toxin inhibitors, cycloheximide; max response, %; cell reporter, cycloheximide protein synthesis inhibition counterscreen; 300,000 compounds, 12% hits; in the data active = max response mostly above about 13%, no sharp cut-off; inactive = mostly below about 14%; note: read at 38.3 µM for the half of the compounds with a filed dose
Pf growth 96h – inhibits malaria parasite growth, 96 h; P. falciparum luciferase reporter growth, 96 h; 320,000 compounds, 6.9% hits; Potency, µM (titrated, usually from 28.7 µM), most hits filed as inhibitors; AID 504834
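P. falciparum expressing integrated firefly luciferase, in erythrocytes at 2% hematocrit, 0.05% parasitemia, incubated with compounds 96 h at 37 C, 5% CO2. Growth inhibition read as loss of luminescence; two-generation exposure targets delayed-death apicoplast inhibitors.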
Large screens that a line does not name were inactive. Unless noted, calls come from the whole dose curve; as a rule, active = well fitted inhibition curve with a large enough effect; inconclusive = small, poorly fitted or top-dose-only effect, or another doubt; inactive = no such curve, though single readings can be large or run the other way.

CCn1cc(C(=O)NC2CCCCC2C)c(=O)c2ccc(C)nc21 (stereo unspecified)	Pf growth 96h 11.7µM
CCN(CC)C(=O)CSc1nc2c(sc(=S)n2-c2ccc(C)cc2C)c(=O)[nH]1	Pf growth 48h inconclusive, Pf growth 96h inconclusive
O=C(Nc1ccccc1)Nc1ccc2ccccc2n1	none
O=C(COc1ccc2c(c1)OCO2)Nc1ccc(Cl)cn1	Shiga toxin inh 69, Cycloheximide cs 51
O=C(CCc1c[nH]c2ccccc12)OCc1ccc(Br)cc1	Pf growth 96h inconclusive
CCn1c(C)nc2cc(C(=O)n3cc(C(=O)c4cc(F)ccc4O)cn3)ccc21	Pf growth 96h 0.83µM
CC(C)CCNC(=O)c1cc(C(=O)c2cc(Br)ccc2O)cn(CCC(C)C)c1=O	Pf growth 48h 1µM, Pf growth 96h 0.41µM
COCCN(Cc1ccco1)C(=O)C1CCCN(c2ncnc3c2nc2n3CCCCC2)C1 (stereo unspecified)	Pf growth 48h inconclusive, Pf growth 96h 4.1µM
O=C(Nc1cccnc1)C1CCC(CNS(=O)(=O)c2cccc3nsnc23)CC1 (stereo unspecified)	Pf growth 48h inconclusive
CN1CCC(=O)N([C@H](CSc2ccccc2)Cc2ccccc2)CC1	Pf growth 96h inconclusive
O=[N+]([O-])c1ccccc1CNCCc1ccc(F)cc1	Shiga toxin inh 68, Cycloheximide cs 40 (no result: Pf growth 48h)
CS(=O)(=O)c1ccc2nc(NC(=O)c3ccc(NS(=O)(=O)c4ccc(F)c(F)c4)cc3)sc2c1	Pf growth 96h inconclusive
Cc1ccc(C2=NN=C(NC(=O)CSc3nnc4c5ccccc5n(C)c4n3)SC2)cc1	Pf growth 48h 3.3µM
O=[N+]([O-])c1ccc2nonc2c1Nc1ccccc1	Cycloheximide cs 23
O=S(=O)(c1cccs1)N1CN(Cc2ccco2)c2nc3ccccc3nc21	Pf growth 48h inconclusive, Shiga toxin inh 40, Cycloheximide cs 31, Pf growth 96h inconclusive
CC(=O)N(C)c1ccc(NC(=S)NC(=O)/C=C/c2ccco2)cc1	Pf growth 48h inconclusive
COc1ccc(CCN(C)C2CCCN(C(=O)Cn3cnnn3)C2)cc1OC (stereo unspecified)	Cycloheximide cs 12
Cc1ccc(COc2ccc(CNCCCN3CCCCCC3=O)cc2)cc1	Pf growth 48h inconclusive, Shiga toxin inh 70, Cycloheximide cs 26
C=CCSc1nc2sc3c(c2c(=O)n1-c1ccc(C)cc1)CCN(C)C3	Pf growth 48h 3.7µM, Pf growth 96h 1.5µM
Cc1nc(C)c(C(=O)OC(C)C(=O)Nc2ccc(F)cc2)s1 (stereo unspecified)	Pf growth 48h inconclusive (no result: Shiga toxin inh, Cycloheximide cs)
Cc1ccc(CSCC(=O)NCc2cccs2)cc1	none
COc1ccc(C2=C/C(=C\c3ccc(OC(C)=O)cc3)C(=O)O2)cc1	Shiga toxin inh 86.9, Cycloheximide cs 40.3
CCOc1ccc(Br)cc1CN(CC)CC	none
Cc1nc(SCc2ccc(F)cc2)c2oc3ccccc3c2n1	none
COc1cc(C(=O)OCCCN=C2NS(=O)(=O)c3ccccc32)cc(OC)c1OC	none
Cc1ccc2c(CN3C(=O)NC4(CCCCC4)C3=O)cc(=O)oc2c1C	Pf growth 96h 0.13µM
Cc1cc(NC(=O)c2cc(C3CC3)on2)no1	Shiga toxin inh 73, Cycloheximide cs 40
c1ccc(CNCCc2c[nH]c3ccccc23)cc1	none
Cc1ccn2c(C(=O)CSc3ccccc3Cl)c(C)nc2c1	Pf growth 48h 3.7µM, Pf growth 96h inconclusive
CC(C)[C@H](NC(=O)c1ccco1)C(=O)OCC(=O)N1CC(=O)Nc2ccccc21	none
COC(=O)c1c(F)c(F)c(N2CCOCC2)c(F)c1F	none
O=C(Nc1ccccn1)c1ccc(Cl)c(S(=O)(=O)N2CCCC2)c1	Pf growth 48h inconclusive (no result: Shiga toxin inh, Cycloheximide cs)
O=C1c2ccccc2C(=O)C1c1ccccn1	Cycloheximide cs 29.7
CC1CCN(C(=O)C2CCCN(c3ncnc4c3nc3n4CCCCC3)C2)CC1 (stereo unspecified)	Pf growth 96h 9.3µM
CC(C)CC[n+]1ccn(-c2nc3ccccc3nc2[N-]S(=O)(=O)c2ccc(Cl)cc2)c1	Pf growth 96h inconclusive
CNC(C(=O)c1ccccc1)C(OC(C)=O)c1cccc([N+](=O)[O-])c1 (stereo unspecified)	Pf growth 48h inconclusive, Pf growth 96h 2.94µM
O=C1CC(C2CCCO2)C(=O)N1c1ccc(Cl)c(Cl)c1 (stereo unspecified)	Pf growth 48h inconclusive
N#CCCCN1C(=O)C(=C(C#N)C#N)c2ccccc21	none
Cc1ccnc(NC(=O)CCC2COc3ccccc3O2)c1 (stereo unspecified)	Cycloheximide cs 13.0 (no result: Pf growth 96h)
CC(=O)c1ccccc1C(=O)N1CCCC(N2CCN(Cc3ccc4c(c3)OCO4)CC2)C1 (stereo unspecified)	Pf growth 48h inconclusive
CSc1ccccc1NC(=O)Nc1ccc(F)c(Cl)c1	Shiga toxin inh 61, Cycloheximide cs 34, Pf growth 96h inconclusive
O=C(NCC1CCCO1)c1ccc(Oc2ccc([N+](=O)[O-])cc2Cl)cc1 (stereo unspecified)	none
Cc1cc(C(=O)CSc2nnc(N)s2)c(C)n1Cc1cccs1	Shiga toxin inh 83, Cycloheximide cs 57
Cc1cc(NC(=O)c2cccc(F)c2)no1	Cycloheximide cs 26
CN1C(=O)C(C)(C)c2cc(S(=O)(=O)NCc3ccc(C(=O)NCc4ccco4)cc3)ccc21	Pf growth 96h inconclusive
Cc1ccc(NC(=O)c2ccc3ccccc3n2)nc1	Shiga toxin inh 115.4, Cycloheximide cs 38.4
O=C(NNC(=O)c1n[nH]c2ccccc12)c1ccccc1	none (no result: Shiga toxin inh, Cycloheximide cs)
S=C(Nc1ccc(Oc2ccccc2)cc1)Nc1cccnc1	Pf growth 96h inconclusive (no result: Shiga toxin inh)
O=C(NCCS(=O)(=O)N1CCN(c2ccccc2F)CC1)c1cccc(Br)c1	none
COC(=O)c1cc(CSC(=N)N)ccc1OCCC(C)C	Pf growth 48h 4.65µM, Pf growth 96h 6.57µM
Cc1cccc(NC(=O)NCc2cccnc2)c1C	none
CCOC(=O)c1cc2c(ccn2C)n1CC(=O)N1CCCC(C)C1 (stereo unspecified)	Pf growth 96h inconclusive
CS(=O)(=O)Nc1ccc(C2=NN(C(=O)c3ccco3)C(c3ccc(F)cc3)C2)cc1 (stereo unspecified)	Pf growth 48h inconclusive, Pf growth 96h inconclusive
COc1ccc(C2=N[C@@H](C(C)C)CO2)cc1	Shiga toxin inh active, Cycloheximide cs 63.8 (no result: Pf growth 48h, Pf growth 96h)
CCC1(c2ccccc2)NC(=O)N(CC(=O)Nc2ccccc2C(=O)N2CCCCC2)C1=O (stereo unspecified)	none (no result: Shiga toxin inh, Cycloheximide cs)
Nc1nc2ccccc2n1Cc1ccc(Cl)c(Cl)c1	Pf growth 48h 10.4µM, Pf growth 96h inconclusive (no result: Shiga toxin inh)
COc1ccccc1C(=O)Nc1cc(C)on1	Cycloheximide cs 45 (no result: Shiga toxin inh)
CSCC(C)N1CCC(N2CCC(C(=O)NCc3ccccn3)CC2)CC1 (stereo unspecified)	none
O=C1c2ccccc2C(=O)C2OC12 (stereo unspecified)	none
Cc1ccc(NC(=O)CSC2=C(C#N)C(c3ccco3)C3=C(CCCC3=O)N2)cc1 (stereo unspecified)	Pf growth 48h inconclusive, Cycloheximide cs 19
